Data as given in the supplement of paper PMC6279402.
Counter-ions that a name gives are not always drawn. ± gives the standard deviation of the averaged measurements.

Test system: A549
Test: relative viability (normalised to negative control = 1, bortezomib = 0) (fraction); higher = less cytotoxic
Conditions: inflammatory serum-free RHB-A with cytokines + LPS, 5 d + 24 h CellTiter-Blue
[1] = compound 30 nM, GSK126 pretreatment: 5 uM GSK126
[2] = compound 30 nM, GSK126 pretreatment: none (vehicle)
[3] = compound 300 nM, GSK126 pretreatment: 5 uM GSK126
[4] = compound 300 nM, GSK126 pretreatment: none (vehicle)

Structure (SMILES)	relative viability [1]	relative viability [2]	relative viability [3]	relative viability [4]
C#Cc1cccc(Nc2ncnc3cc(OCCOC)c(OCCOC)cc23)c1	0.81 ± 0.083	0.823 ± 0.12	0.448 ± 0.041	0.494 ± 0.031
CCc1c2c(nc3ccc(OC(=O)N4CCC(N5CCCCC5)CC4)cc13)-c1cc3c(c(=O)n1C2)COC(=O)[C@]3(O)CC [Irinotecan HCl; Irinotecan hydrochloride]	0.898 ± 0.038	0.895 ± 0.018	0.931 ± 0.037	0.917 ± 0.031
Cc1ccc(NC(=O)c2ccc(CN3CCN(C)CC3)cc2)cc1Nc1nccc(-c2cccnc2)n1	0.902 ± 0.12	0.867 ± 0.096	0.976 ± 0.13	1 ± 0.093
O=C(NC1CCNCC1)c1n[nH]cc1NC(=O)c1c(Cl)cccc1Cl	0.969 ± 0.17	0.924 ± 0.074	0.0464 ± 0.029	0.136 ± 0.057
Cc1cnc(Nc2ccc(N3CCN(C)CC3)cc2)nc1Nc1cccc(S(=O)(=O)NC(C)(C)C)c1	1.22 ± 0.15	1.2 ± 0.08	1.2 ± 0.023	1.27 ± 0.053
Nc1ccn([C@@H]2O[C@H](CO)[C@@H](O)[C@@H]2O)c(=O)n1	0.833 ± 0.016	0.79 ± 0.088	0.668 ± 0.094	0.475 ± 0.1
Cc1ccc(-n2nc(C(C)(C)C)cc2NC(=O)Nc2ccc(OCCN3CCOCC3)c3ccccc23)cc1	1.13 ± 0.13	0.937 ± 0.18	1.32 ± 0.064	1.13 ± 0.23
COc1ccc(-c2cc3c(C)nc(N)nc3n(C3CCC(OCCO)CC3)c2=O)cn1 (configuration not stated)	0.617 ± 0.071	0.634 ± 0.063	0.0912 ± 0.017	0.087 ± 0.014
CS(=O)(=O)c1ccc(C(=O)Nc2ccc(Cl)c(-c3ccccn3)c2)c(Cl)c1 [Vismodegib]	0.993 ± 0.058	0.952 ± 0.12	1.05 ± 0.14	1.03 ± 0.074
CC(C)C[C@H](NC(=O)[C@H](Cc1ccccc1)NC(=O)c1cnccn1)B(O)O [Bortezomib]	0.00425 ± 0.0011	0.015 ± 0.0062	0.00234 ± 0.0024	0.00262 ± 0.0014
O=NN(CCCl)C(=O)NCCCl [Carmustine]	0.852 ± 0.1	0.858 ± 0.13	0.894 ± 0.046	0.955 ± 0.072
CC(C)(C#N)c1cc(Cn2cncn2)cc(C(C)(C)C#N)c1 [Anastrozole; Arimidex]	0.743 ± 0.051	0.792 ± 0.039	0.804 ± 0.086	0.896 ± 0.04
Nc1ncn([C@H]2C[C@H](O)[C@@H](CO)O2)c(=O)n1 [5-Aza-2'-deoxycytidine; Decitabine]	0.841 ± 0.15	0.715 ± 0.17	0.86 ± 0.18	0.836 ± 0.13
CN(N=O)C(=O)N[C@@H]1[C@@H](O)[C@H](O)[C@@H](CO)O[C@@H]1O [Streptozocin]	0.985 ± 0.071	0.903 ± 0.13	1.01 ± 0.15	1.08 ± 0.088
NC(N)=NC(N)=NCCc1ccccc1 [Phenformin hydrochloride]	0.897 ± 0.13	0.864 ± 0.068	0.955 ± 0.058	0.966 ± 0.13
O=C(CCCCCCC(=O)Nc1ccccc1)NO [Vorinostat; SAHA]	0.83 ± 0.15	0.868 ± 0.073	0.891 ± 0.17	1 ± 0.19
CCCS(=O)(=O)Nc1ccc(F)c(C(=O)c2c[nH]c3ncc(-c4ccc(Cl)cc4)cc23)c1F [vemurafenib]	0.86 ± 0.082	0.848 ± 0.071	1 ± 0.051	1.02 ± 0.061
COc1cc(Nc2c(C#N)cnc3cc(OCCCN4CCN(C)CC4)c(OC)cc23)c(Cl)cc1Cl [Bosutinib(SKI-606)]	0.984 ± 0.052	0.991 ± 0.061	0.65 ± 0.061	0.7617 ± 0.007
COc1cc([C@@H]2c3cc4c(cc3[C@@H](O[C@@H]3O[C@@H]5CO[C@@H](C)O[C@H]5[C@H](O)[C@H]3O)[C@H]3COC(=O)[C@H]23)OCO4)cc(OC)c1O [Etoposide]	0.938 ± 0.081	0.935 ± 0.037	0.985 ± 0.046	0.845 ± 0.047
FC(F)c1nc2ccccc2n1-c1nc(N2CCOCC2)nc(N2CCOCC2)n1	0.684 ± 0.12	0.738 ± 0.044	0.321 ± 0.1	0.395 ± 0.033
O=C(c1ccc(OCCN2CCCCC2)cc1)c1c(-c2ccc(O)cc2)sc2cc(O)ccc12 [Raloxifene HCl; Raloxifene hydrochloride]	0.955 ± 0.064	0.897 ± 0.094	0.961 ± 0.043	0.987 ± 0.058
N#Cc1c(O)c2c(-c3ccc(-c4ccccc4O)cc3)csc2[nH]c1=O	0.86 ± 0.15	0.937 ± 0.13	0.938 ± 0.18	0.942 ± 0.11
C/C(=C\c1csc(C)n1)[C@@H]1C[C@@H]2O[C@]2(C)CCC[C@H](C)[C@H](O)[C@@H](C)C(=O)C(C)(C)[C@@H](O)CC(=O)N1 [Ixabepilone]	0.464 ± 0.084	0.269 ± 0.068	0.386 ± 0.016	0.288 ± 0.043
COc1cc([C@@H]2c3cc4c(cc3[C@@H](O[C@@H]3O[C@@H]5CO[C@@H](c6cccs6)O[C@H]5[C@H](O)[C@H]3O)[C@H]3COC(=O)[C@H]23)OCO4)cc(OC)c1O [Teniposide]	0.861 ± 0.062	0.777 ± 0.076	0.685 ± 0.037	0.544 ± 0.072
O=c1c(O)c(-c2ccc(O)c(O)c2)oc2cc(O)cc(O)c12 [QUERCETIN; Quercetin(Sophoretin); Quercetin dihydrate]	0.89 ± 0.032	0.911 ± 0.052	0.961 ± 0.11	0.945 ± 0.058
Cc1cn(-c2cc(NC(=O)c3ccc(C)c(Nc4nccc(-c5cccnc5)n4)c3)cc(C(F)(F)F)c2)cn1 [Nilotinib]	1.02 ± 0.13	0.993 ± 0.089	1.14 ± 0.17	1.07 ± 0.069
CC(=O)O[C@]1(C(C)=O)CC[C@H]2[C@@H]3C=C(C)C4=CC(=O)CC[C@]4(C)[C@H]3CC[C@@]21C [Megestrol acetate]	1.35 ± 0.04	1.21 ± 0.14	1.48 ± 0.078	1.55 ± 0.085

Structure (SMILES)	relative viability [1]	relative viability [2]	relative viability [3]	relative viability [4]
COc1cc2nccc(Oc3ccc(NC(=O)Nc4ccc(F)cc4F)c(F)c3)c2cc1OC	0.86 ± 0.097	0.832 ± 0.051	0.916 ± 0.12	1.01 ± 0.075
CN1CCN(CCOc2cc(OC3CCOCC3)c3c(Nc4c(Cl)ccc5c4OCO5)ncnc3c2)CC1 [AZD0530(Saracatinib)]	0.831 ± 0.073	0.827 ± 0.071	0.746 ± 0.057	0.914 ± 0.038
CC1(C)CNc2cc(NC(=O)c3cccnc3NCc3ccncc3)ccc21 [Motesanib Diphosphate]	0.917 ± 0.035	0.864 ± 0.062	0.937 ± 0.14	0.918 ± 0.06
Cc1ccc(C(=O)Nc2cccc(C(F)(F)F)c2)cc1Nc1nc(-c2cccnc2)nc2c1cnn2C	0.992 ± 0.12	0.959 ± 0.17	1.01 ± 0.13	1.06 ± 0.15
CS(=O)(=O)CCNCc1ccc(-c2ccc3ncnc(Nc4ccc(OCc5cccc(F)c5)c(Cl)c4)c3c2)o1 [Lapatinib ditosylate; Lapatinib; Lapatinib Ditosylate]	0.811 ± 0.091	0.826 ± 0.083	0.594 ± 0.11	0.562 ± 0.057
C[C@]12CC[C@@H]3c4ccc(O)cc4C[C@@H](CCCCCCCCC[S+]([O-])CCCC(F)(F)C(F)(F)F)[C@H]3[C@@H]1CC[C@@H]2O (some centres not stated) [Fulvestrant]	0.901 ± 0.098	0.836 ± 0.039	0.85 ± 0.065	0.855 ± 0.024
CC(C)(C)c1cc(NC(=O)Nc2ccc(-c3cn4c(n3)sc3cc(OCCN5CCOCC5)ccc34)cc2)no1	0.952 ± 0.016	0.898 ± 0.068	1.05 ± 0.087	1 ± 0.031
Cc1cnc(-c2cnc(NCCNc3ccc(C#N)cn3)nc2-c2ccc(Cl)cc2Cl)[nH]1	0.847 ± 0.064	0.834 ± 0.016	0.788 ± 0.059	0.732 ± 0.097
CC(C)(C)Cn1c(N)nc2ccc(-c3[nH]c(C(C)(C)C)nc3-c3ccc(F)cc3)nc21	1.11 ± 0.14	0.933 ± 0.21	1.25 ± 0.16	1.15 ± 0.18
CO[C@H]1C(=O)[C@]2(C)[C@@H](OC)C[C@H]3OC[C@@]3(OC(C)=O)[C@H]2[C@H](OC(=O)c2ccccc2)[C@]2(O)C[C@H](OC(=O)[C@H](O)[C@@H](NC(=O)OC(C)(C)C)c3ccccc3)C(C)=C1C2(C)C [Cabazitaxel]	0.487 ± 0.065	0.349 ± 0.054	0.541 ± 0.061	0.421 ± 0.077
O=C(Nc1ccc(OC(F)(F)F)cc1)c1sccc1NCc1ccnc2ccccc12	1.07 ± 0.025	1.05 ± 0.035	1.15 ± 0.16	1.2 ± 0.036
COc1cc2c(Nc3ccc(NC(=O)c4ccccc4)cc3)ncnc2cc1OCCCN1CCOCC1	1.04 ± 0.053	0.992 ± 0.1	0.963 ± 0.07	0.9853 ± 0.0095
Cc1c2oc3c(C)ccc(C(=O)N[C@@H]4C(=O)N[C@H](C(C)C)C(=O)N5CCC[C@H]5C(=O)N(C)CC(=O)N(C)[C@@H](C(C)C)C(=O)O[C@@H]4C)c3nc-2c(C(=O)N[C@@H]2C(=O)N[C@H](C(C)C)C(=O)N3CCC[C@H]3C(=O)N(C)CC(=O)N(C)[C@@H](C(C)C)C(=O)O[C@@H]2C)c(N)c1=O [Dactinomycin]	-0.00158 ± 0.00097	0.00574 ± 0.0057	-0.00171 ± 0.00059	0.00607 ± 0.0081
CC(=O)c1c(C)c2cnc(Nc3ccc(N4CCNCC4)cn3)nc2n(C2CCCC2)c1=O	0.89 ± 0.074	0.913 ± 0.063	0.903 ± 0.087	0.931 ± 0.064
O=C(NOCC(O)CO)c1cc(Br)c(F)c(F)c1Nc1ccc(I)cc1F (configuration not stated)	0.407 ± 0.025	0.492 ± 0.087	0.193 ± 0.019	0.276 ± 0.0045
COc1cc(Nc2ncc(F)c(Nc3ccc4c(n3)N(COP(=O)(O)O)C(=O)C(C)(C)O4)n2)cc(OC)c1OC	0.929 ± 0.03	0.888 ± 0.056	0.952 ± 0.013	0.983 ± 0.067
CCN(CC)CCCC(C)Nc1c2ccc(Cl)cc2nc2ccc(OC)cc12 (configuration not stated)	0.836 ± 0.066	0.847 ± 0.051	1.02 ± 0.091	1.02 ± 0.11
Cc1cc(Nc2nc(N[C@@H](C)c3ccc(F)cc3)c(C#N)cc2F)n[nH]1	1.23 ± 0.055	1.16 ± 0.11	0.269 ± 0.021	0.309 ± 0.027
COc1cc(N2CCC(N3CCN(C)CC3)CC2)ccc1Nc1ncc(Cl)c(Nc2ccccc2S(=O)(=O)C(C)C)n1	0.545 ± 0.012	0.605 ± 0.022	0.211 ± 0.019	0.259 ± 0.028
Nc1nc(Cl)nc2c1ncn2[C@H]1C[C@H](O)[C@@H](CO)O1 [Cladribine]	0.723 ± 0.12	0.729 ± 0.099	0.386 ± 0.1	0.305 ± 0.075
Nc1nccc(Oc2ccc(NC(=O)c3c[nH]cc(-c4ccc(F)cc4)c3=O)cc2F)c1Cl	0.87 ± 0.13	0.882 ± 0.16	1.14 ± 0.15	1.12 ± 0.18
C=CC(=O)N1CCC[C@@H](n2nc(-c3ccc(Oc4ccccc4)cc3)c3c(N)ncnc32)C1	0.769 ± 0.14	0.718 ± 0.11	0.429 ± 0.02	0.41 ± 0.048
Cn1c(=O)c(F)c(Nc2ccc(I)cc2F)c2c(=O)n(C[C@@H](O)CO)cnc21	0.156 ± 0.017	0.1847 ± 0.0015	0.0544 ± 0.0097	0.0397 ± 0.0058
Fc1cc(-c2cccc3ncc(-c4cnn(C5CCNCC5)c4)nc23)cc(F)c1CN1CCOCC1	0.927 ± 0.076	0.889 ± 0.13	1.11 ± 0.12	1.05 ± 0.15
N#CC(=C(/N)Sc1ccccc1N)/C(C#N)=C(/N)Sc1ccccc1N	0.835 ± 0.084	0.825 ± 0.11	0.61 ± 0.084	0.684 ± 0.12
CNNCc1ccc(C(=O)NC(C)C)cc1 [Procarbazine hydrochloride; Procarbazine]	0.962 ± 0.15	0.915 ± 0.14	0.997 ± 0.12	0.967 ± 0.06
